Data published in PubChem BioAssay (Tox21).
Values joined by “and” are separate entries in the source; they are usually repeats but may differ in a detail not shown here. Equal values may be shown once. Results filed as inconclusive are left out. Entries that show only a call come without a potency. Active and inactive are the calls of the source. Unless noted, calls come from the whole dose curve; as a rule, active = well fitted curve in the direction sought with a large enough effect in the repeat runs; inconclusive = weak or mixed curves; inactive = no such curve, though single readings can be large; an effect the other way counts as inactive or inconclusive.

Experiments:
[1] = qHTS assay for small molecule agonists of the p53 signaling pathway (AID 651631; calls by dose curve; note: nearly all actives have a fitted effect of over 15% in size; note: potency is the fitted concentration of half-maximal effect)
How it was run: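 Fluorescence intensity from cleaved LiveBLAzer B/G substrate (2 h, room temperature) served as the signal. Beforehand, HCT-116 reporter cells bearing p53 response elements were treated 16 h at 37 °C with DMSO-dissolved compounds.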

[2] = qHTS assay for identifying genotoxic compounds that show differential cytotoxicity against isogenic chicken DT40 cell lines with known DNA damage response pathways - wild type cell line (AID 743012); note: nearly all actives have a fitted effect of over 60% in size; note: potency is the fitted concentration of half-maximal effect
How it was run: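 CellTiter-Glo luminescence readout of viability in wild type DT40 cells after 40 h compound exposure at 37 C/5% CO2; 300 cells/well; reagent incubated 30 min at room temperature before reading.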

[3] = qHTS assay for identifying genotoxic compounds that show differential cytotoxicity against isogenic chicken DT40 cell lines with known DNA damage response pathways - Rev3 mutant cell line (AID 743014); note: nearly all actives have a fitted effect of over 55% in size; note: potency is the fitted concentration of half-maximal effect
[4] = target: Androgen receptor (Homo sapiens) (UniProt P10275); assay: qHTS assay to identify small molecule antagonists of the androgen receptor (AR) signaling pathway (AID 743035; active = well fitted inhibition curve with a large enough effect in the signal ratio in the repeat runs, not every such curve was filed as active; the % refers to the signal ratio; note: potency is the fitted concentration of half-maximal effect)
Androgen receptor (Homo sapiens), sequence (P10275 whole entry, looked up): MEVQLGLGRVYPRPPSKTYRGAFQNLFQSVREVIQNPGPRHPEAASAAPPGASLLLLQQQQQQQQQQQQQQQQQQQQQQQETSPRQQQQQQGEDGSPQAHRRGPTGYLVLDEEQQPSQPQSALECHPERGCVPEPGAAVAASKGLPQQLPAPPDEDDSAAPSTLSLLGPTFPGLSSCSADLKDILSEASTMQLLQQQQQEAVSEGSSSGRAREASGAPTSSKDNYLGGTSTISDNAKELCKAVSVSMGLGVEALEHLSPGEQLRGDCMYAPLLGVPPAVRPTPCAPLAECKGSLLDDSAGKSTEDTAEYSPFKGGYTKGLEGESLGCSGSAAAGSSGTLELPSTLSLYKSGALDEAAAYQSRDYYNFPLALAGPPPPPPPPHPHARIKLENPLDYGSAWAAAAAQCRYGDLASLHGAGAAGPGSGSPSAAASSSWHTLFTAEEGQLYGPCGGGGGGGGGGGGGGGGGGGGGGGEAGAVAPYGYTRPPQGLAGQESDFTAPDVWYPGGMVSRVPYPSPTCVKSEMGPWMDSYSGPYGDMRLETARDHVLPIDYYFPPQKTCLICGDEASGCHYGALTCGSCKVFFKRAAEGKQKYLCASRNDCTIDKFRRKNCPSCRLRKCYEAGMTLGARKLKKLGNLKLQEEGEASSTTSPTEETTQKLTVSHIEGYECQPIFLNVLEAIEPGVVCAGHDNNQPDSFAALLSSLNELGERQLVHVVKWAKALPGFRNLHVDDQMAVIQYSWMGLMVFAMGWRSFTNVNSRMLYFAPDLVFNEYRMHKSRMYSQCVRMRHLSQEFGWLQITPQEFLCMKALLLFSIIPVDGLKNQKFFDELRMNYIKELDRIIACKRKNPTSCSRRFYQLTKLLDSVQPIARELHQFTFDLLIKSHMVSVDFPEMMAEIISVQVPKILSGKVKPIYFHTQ
How it was run: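 AR-bla HEK293 reporter cells; 4 h settle at 37C/5% CO2; compound + R1881 agonist, 16 h at 37C; LiveBLAzer B/G FRET substrate 2 h RT; fluorescence intensity read. qHTS format.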

[5] = target: Androgen receptor (Homo sapiens) (UniProt P10275); assay: qHTS assay to identify small molecule agonists of the androgen receptor (AR) signaling pathway (AID 743036; active = well fitted activation curve with a large enough effect in the signal ratio in the repeat runs, with a control signal flat, not every such curve was filed as active; the % refers to the signal ratio; note: potency is the fitted concentration of half-maximal effect)
How it was run: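 Agonist activity was scored by beta-lactamase reporter fluorescence in stably transfected HEK293 cells exposed to compounds for 16 h at 37C and 5% CO2. Substrate loading took 2 h at room temperature.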

[6] = target: Androgen receptor (Homo sapiens) (UniProt P10275); assay: qHTS assay to identify small molecule agonists of the androgen receptor (AR) signaling pathway using the MDA cell line (AID 743040; note: nearly all actives have a fitted effect of over 20% in size; note: potency is the fitted concentration of half-maximal effect)
How it was run: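 Stable MMTV-luciferase reporter in MDA-kb2 cells; note the promoter carries GR as well as AR response elements. 16 h compound treatment, 37C, 0% CO2; ONE-Glo luminescence endpoint.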

[7] = target: Androgen receptor (Homo sapiens) (UniProt P10275); assay: qHTS assay to identify small molecule antagonists of the androgen receptor (AR) signaling pathway using the MDA cell line (AID 743042; note: nearly all actives have a fitted effect of over 55% in size; note: potency is the fitted concentration of half-maximal effect)
How it was run: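 Antagonist mode: compounds plus R1881 agonist added to MDA-kb2 AR-luc cells, incubated 16 h at 37C. Luciferase reporter luminescence quantified, with multiplexed CellTiter-Fluor readout for cell viability.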

[8] = target: Peroxisome proliferator-activated receptor gamma (Homo sapiens) (UniProt P37231); assay: qHTS assay to identify small molecule agonists of the peroxisome proliferator-activated receptor gamma (PPARg) signaling pathway (AID 743094; active = well fitted activation curve with a large enough effect in the signal ratio in the repeat runs, not every such curve was filed as active; the % refers to the signal ratio)
Peroxisome proliferator-activated receptor gamma (Homo sapiens), sequence (P37231 whole entry, looked up): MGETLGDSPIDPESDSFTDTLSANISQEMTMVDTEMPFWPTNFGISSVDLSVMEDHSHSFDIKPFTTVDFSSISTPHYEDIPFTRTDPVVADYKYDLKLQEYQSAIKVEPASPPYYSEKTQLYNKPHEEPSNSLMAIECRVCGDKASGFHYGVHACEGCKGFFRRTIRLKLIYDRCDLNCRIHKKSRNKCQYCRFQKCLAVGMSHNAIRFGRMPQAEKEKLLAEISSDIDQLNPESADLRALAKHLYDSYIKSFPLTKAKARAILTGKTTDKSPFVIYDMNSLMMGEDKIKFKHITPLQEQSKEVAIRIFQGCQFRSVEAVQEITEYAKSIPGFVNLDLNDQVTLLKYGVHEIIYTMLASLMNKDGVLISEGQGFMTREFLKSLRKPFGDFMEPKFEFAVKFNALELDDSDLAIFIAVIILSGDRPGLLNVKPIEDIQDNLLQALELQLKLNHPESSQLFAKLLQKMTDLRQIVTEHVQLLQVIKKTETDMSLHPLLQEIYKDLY
How it was run: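 HEK293H PPARg-bla cells, 5 h settle at 37C/5% CO2; compound (DMSO) 17 h, 37C; B/G FRET substrate 1 h RT; fluorescence intensity read-out. qHTS format.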

[9] = qHTS assay to identify small molecule antagonists of the estrogen receptor alpha (ER-alpha) signaling pathway using the BG1 cell line in the presence of 0.1 nM 17-beta-estradiol - cell viability counter screen (AID 1259241); note: nearly all actives have a fitted effect of over 40% in size
How it was run: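 Viability in VM7Luc4E2 cells after 22 hr compound exposure under 0.1 nM 17beta-estradiol stimulation, by CellTiter-Fluor.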

[10] = target: Acetylcholinesterase (Homo sapiens) (UniProt P22303); assay: Acetylcholinesterase (AChE) small molecule antagonists: colormetric cell-based qHTS assay (AID 1347395; calls by dose curve; note: nearly all actives have a fitted effect of over 30% in size)
Acetylcholinesterase (Homo sapiens), sequence (P22303 whole entry, looked up): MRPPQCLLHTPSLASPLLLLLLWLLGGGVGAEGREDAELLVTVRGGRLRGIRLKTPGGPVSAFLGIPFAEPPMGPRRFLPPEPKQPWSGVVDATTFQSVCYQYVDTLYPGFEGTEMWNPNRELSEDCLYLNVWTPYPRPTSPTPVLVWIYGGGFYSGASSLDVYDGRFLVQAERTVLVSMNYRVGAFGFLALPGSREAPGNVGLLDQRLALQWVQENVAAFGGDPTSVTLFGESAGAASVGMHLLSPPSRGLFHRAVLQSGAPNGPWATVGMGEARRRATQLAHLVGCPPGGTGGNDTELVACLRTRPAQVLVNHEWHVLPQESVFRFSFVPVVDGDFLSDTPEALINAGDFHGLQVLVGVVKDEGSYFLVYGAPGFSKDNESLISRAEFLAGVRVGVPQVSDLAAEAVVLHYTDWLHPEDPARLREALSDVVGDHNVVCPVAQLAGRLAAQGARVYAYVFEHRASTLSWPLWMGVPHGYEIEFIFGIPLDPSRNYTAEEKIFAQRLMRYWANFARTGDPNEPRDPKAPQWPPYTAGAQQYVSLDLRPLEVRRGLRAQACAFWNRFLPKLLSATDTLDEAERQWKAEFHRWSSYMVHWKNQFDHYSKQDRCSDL
How it was run: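 Quantitative HTS in attached SH-SY5Y cells: 30 min compound exposure, then 90 min with acetylthiocholine and DTNB at 37 C; colour from thiocholine reports AChE activity.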

[11] = target: Acetylcholinesterase (Homo sapiens) (UniProt P22303); assay: Acetylcholinesterase (AChE) small molecule antagonists: enzyme-based qHTS assay (AID 1347397; calls by dose curve; note: nearly all actives have a fitted effect of over 55% in size); settings: Potency: AChE enzyme activity inhibition; outcome: AChE enzyme activity inhibition
How it was run: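 First, recombinant human AChE (50 mU/mL as dispensed) received test compound or DMSO. Second, plates stood 30 min at room temperature. Third, DTNB and acetylthiocholine were added, followed by 10 min at room temperature and colorimetric detection.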

[12] = target: Acetylcholinesterase (Homo sapiens) (UniProt P22303); assay: Acetylcholinesterase (AChE) small molecule antagonists: fluorescence cell-based qHTS assay (AID 1347398; calls by dose curve; note: nearly all actives have a fitted effect of over 50% in size); settings: Potency: AChE activity; outcome: AChE activity
How it was run: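 Homogeneous quantitative HTS format. SH-SY5Y cells seeded at 2,000 per well settle overnight at 37 C. Compound pretreatment runs 30 min (37 C, 5% CO2); substrate/probe mix then reacts 40 min at RT before reading 490/520 nm.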

[13] = target: Acetylcholinesterase (Homo sapiens) (UniProt P22303); assay: Acetylcholinesterase (AChE) small molecule antagonists: enzyme-based qHTS assay with human liver microsomes (AID 1347399; calls by dose curve; note: nearly all actives have a fitted effect of over 60% in size); settings: Potency: qHTS inhibition; outcome: qHTS inhibition
How it was run: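 Recombinant human AChE (50 mU/mL in the enzyme mix) and human liver microsomes (0.25 mg/mL final) were preincubated with compound and NADPH (0.25 mg/mL final) for 30 min at 37 C. Acetylthiocholine/DTNB was then added; thiocholine was read colorimetrically after 10 min at room temperature.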

C[C@@H](Cc1ccccc1)N(C)C
Potency [1]: inactive | Potency [2]: inactive | Potency [3]: inactive | Potency [4]: inactive | Potency [5]: inactive | Potency [6]: inactive | Potency [7]: inactive | Potency [8]: inactive

c1ccccc1
Potency [9]: inactive | Potency [10]: inactive | Potency [11]: inactive | Potency [12]: inactive | Potency [13]: inactive

COc1ccc2c3c1O[C@H]1[C@@H](O)C=C[C@H]4[C@@H](C2)NCC[C@@]341
Potency [1]: inactive | Potency [2]: inactive

C=CCN(C1=NCCN1)c1c(Cl)cccc1Cl
Potency [1]: inactive | Potency [3]: inactive | Potency [8]: inactive

O=C(C[C@@H]1NCCC[C@H]1O)Cn1cnc2cc(Br)c(Cl)cc2c1=O
Potency [1]: inactive | Potency [2]: inactive | Potency [3]: inactive

COC1=CC=C2[C@H]3Cc4ccc(OC)c5c4[C@@]2(CCN3C)[C@H]1O5
Potency [1]: inactive | Potency [2]: inactive | Potency [3]: inactive | Potency [8]: inactive

CCC(=O)O[C@]1(c2ccccc2)CCN(C)C[C@H]1C
Potency [1]: inactive | Potency [2]: 21.1 µM (active) | Potency [4]: inactive | Potency [5]: inactive | Potency [6]: inactive | Potency [7]: inactive | Potency [8]: inactive

CCNC(C)Cc1cccc(C(F)(F)F)c1 (configuration not stated)
Potency [2]: inactive | Potency [8]: inactive

C=C[C@H]1CN2CC[C@H]1C[C@@H]2[C@@H](O)c1ccnc2ccccc12
Potency [8]: inactive

OC(c1ccccc1)(c1ccccc1)C1CN2CCC1CC2 (configuration not stated)
Potency [2]: 26.6 µM (active) | Potency [4]: inactive | Potency [6]: 26.6 µM (active) | Potency [7]: inactive | Potency [8]: inactive

COc1ccc(OC)c([C@@H](O)[C@H](C)N)c1
Potency [1]: inactive | Potency [3]: inactive | Potency [6]: inactive | Potency [7]: inactive | Potency [8]: inactive

CN1[C@H]2CC[C@@H]1[C@@H](C(=O)O)[C@@H](OC(=O)c1ccccc1)C2
Potency [2]: inactive | Potency [8]: inactive

Oc1cc[c]([Hg][Cl])cc1
Potency [1]: 23.7 µM (active) | Potency [2]: 422 nM (active) and 596 nM (active) | Potency [4]: 19 µM (active) | Potency [6]: inactive | Potency [7]: 8.41 µM (active) and 5.96 µM (active)

O=C1CCO1
Potency [2]: inactive | Potency [3]: inactive | Potency [4]: inactive | Potency [5]: inactive | Potency [6]: inactive | Potency [7]: inactive | Potency [8]: inactive

CCCC(C)(COC(N)=O)COC(=O)NC1CC1 (configuration not stated)
Potency [2]: inactive | Potency [3]: inactive | Potency [8]: inactive

C[N+]1([O-])[C@@H]2CC[C@H]1CC(OC(=O)C(CO)c1ccccc1)C2 (some centres not stated)
Potency [2]: inactive | Potency [3]: inactive

CNC(C)C(O)c1ccc(O)cc1 (configuration not stated)
Potency [2]: inactive

CNC(=O)Oc1ccccc1C(=O)Nc1ccccc1
Potency [2]: 29.8 µM (active) | Potency [6]: inactive | Potency [7]: inactive | Potency [8]: inactive

CCCCC[C@@H](O)C1C(=O)OC(C)[C@H](O)/C=C/C=C/C=C/C=C/C=C(\C)C(O)C(O)C(O)C[C@H](O)C[C@H](O)C[C@H](O)C[C@H](O)C[C@@H]1O (some centres not stated)
Potency [2]: inactive | Potency [3]: inactive | Potency [8]: inactive

CCCCCc1cc(O)c2c(c1)OC(C)(C)[C@@H]1CCC(C)=C[C@@H]21
Potency [2]: 9.44 µM (active) | Potency [3]: 13.3 µM (active) | Potency [5]: inactive | Potency [6]: inactive | Potency [7]: inactive

COC([CH2][Hg])CNC(=O)c1ccccc1OCC(=O)O (configuration not stated)
Potency [2]: 1.68 µM (active)

C[C@H]1CC[C@]2(NC1)O[C@H]1C[C@H]3[C@@H]4CC[C@H]5C[C@@H](O[C@@H]6O[C@H](CO)[C@H](O[C@@H]7O[C@H](CO)[C@@H](O)[C@H](O[C@@H]8OC[C@@H](O)[C@H](O)[C@H]8O)[C@H]7O[C@@H]7O[C@H](CO)[C@@H](O)[C@H](O)[C@H]7O)[C@H](O)[C@H]6O)CC[C@]5(C)[C@H]4CC[C@]3(C)[C@H]1[C@@H]2C
Potency [6]: inactive | Potency [7]: 5.96 µM (active)

C[N+]1(C)CCCCC1COC(=O)C(O)(c1ccccc1)c1ccccc1 (configuration not stated)
Potency [4]: inactive | Potency [5]: inactive | Potency [6]: inactive | Potency [7]: inactive

S=C(S)N1CCNCC1
Potency [2]: inactive

O=c1[nH]cc(N(CCCl)CCCl)c(=O)[nH]1
Potency [1]: 21.1 µM (active) | Potency [2]: inactive

C=CC[C@]1(O)CC[C@H]2[C@@H]3CCC4=CCCC[C@@H]4[C@H]3CC[C@@]21C
Potency [1]: inactive | Potency [3]: inactive | Potency [8]: inactive

C[C@]12CCC(=O)C=C1C=C[C@@H]1[C@@H]2CC[C@@]2(C)[C@H]1CC[C@@]2(O)CCC(=O)O
Potency [4]: inactive | Potency [5]: 3.62 µM (active) | Potency [6]: 12.7 µM (active) | Potency [7]: inactive | Potency [8]: inactive

CC(C)CCC(=O)O[C@H]1CC[C@H]2[C@@H]3CCC4=CC(=O)CC[C@]4(C)[C@H]3CC[C@]12C
Potency [2]: 7.5 µM (active) | Potency [3]: inactive | Potency [4]: inactive | Potency [5]: 0.0107 µM (active) | Potency [6]: 0.0042 µM (active) | Potency [7]: inactive | Potency [8]: inactive

O=C(CCl)c1ccc(Oc2ccc(C(=O)CCl)cc2)cc1
Potency [2]: 26.6 µM (active) | Potency [3]: 29.8 µM (active)

CC(=O)O[C@H]1C[C@H](O[C@H]2[C@@H](O)C[C@H](O[C@H]3[C@@H](O)C[C@H](OC4CC[C@@]5(C)[C@H](CC[C@@H]6[C@@H]5CC[C@]5(C)[C@@H](C7=CC(=O)OC7)CC[C@]65O)C4)O[C@@H]3C)O[C@@H]2C)O[C@H](C)[C@H]1O[C@@H]1O[C@H](CO)[C@@H](O)[C@H](O)[C@H]1O (some centres not stated)
Potency [2]: 0.473 µM (active) | Potency [3]: 0.473 µM (active) | Potency [7]: 1.68 µM (active)

N#CC1(N2CCCCC2)CCCCC1
Potency [3]: inactive | Potency [8]: inactive

C[N+]1(C)[C@@H]2CC[C@H]1CC(OC(=O)c1c[nH]c3ccccc13)C2 (some centres not stated)
Potency [2]: inactive | Potency [4]: inactive | Potency [6]: inactive | Potency [7]: inactive | Potency [8]: inactive

NC1=NC(=O)N2CC12 (configuration not stated)
Potency [2]: inactive | Potency [3]: inactive

C[N+]1([O-])[C@@H]2CC(OC(=O)[C@H](CO)c3ccccc3)C[C@H]1[C@@H]1O[C@@H]12 (some centres not stated)
Potency [2]: inactive | Potency [3]: inactive | Potency [4]: inactive | Potency [6]: inactive | Potency [7]: inactive | Potency [8]: inactive

CCCCCCC(=O)O[C@H]1CC[C@H]2[C@@H]3CC[C@H]4CC(=O)C=C(C)[C@]4(C)[C@H]3CC[C@]12C
Potency [3]: inactive | Potency [8]: inactive

CCCC(C)C1(CC)C(=O)NC(=O)NC1=O (configuration not stated)
Potency [2]: inactive | Potency [3]: inactive | Potency [8]: inactive

C=CCN1CC[C@]23c4c5ccc(O)c4O[C@H]2[C@@H](O)C=C[C@H]3[C@H]1C5
Potency [2]: inactive | Potency [3]: inactive | Potency [4]: inactive | Potency [5]: inactive | Potency [6]: inactive | Potency [7]: inactive | Potency [8]: inactive

OC[C@@H](O)[C@H]1O[C@@H]2O[C@@H](C(Cl)(Cl)Cl)O[C@@H]2[C@H]1O
Potency [3]: inactive

CCCCCCCCCC(=O)O[C@H]1CC[C@H]2[C@@H]3CCC4=CC(=O)CC[C@]4(C)[C@H]3CC[C@]12C
Potency [2]: inactive | Potency [3]: inactive | Potency [8]: inactive

O=C(CS(=O)C(c1ccccc1)c1ccccc1)NO (configuration not stated)
Potency [2]: inactive | Potency [3]: inactive | Potency [8]: inactive

CC(C)C[C@H](CN)CC(=O)O
Potency [3]: inactive

CCON=O
Potency [2]: inactive | Potency [3]: inactive

COc1ccc2c(c1)C13CCCC[C@@H]1C(C2)N(C)CC3 (some centres not stated)
Potency [8]: inactive

CCCC(=O)OC(C(Cl)(Cl)Cl)P(=O)(OC)OC (configuration not stated)
Potency [2]: inactive | Potency [4]: inactive | Potency [5]: inactive | Potency [6]: 33.5 µM (active) | Potency [7]: inactive | Potency [8]: inactive

CNC(C)CC1CCCCC1 (configuration not stated)
Potency [1]: inactive | Potency [4]: inactive | Potency [5]: inactive | Potency [6]: inactive | Potency [7]: inactive | Potency [8]: inactive
